From PubChem BioAssay (NCATS) come the findings set out here.

Results filed as inconclusive are left out. A number with no mark means an inactive call. The source made the active and inactive calls. Calls come from the whole dose curve; as a rule, active = well fitted cell-killing curve with a large enough effect; inconclusive = small, poorly fitted or top-dose-only effect, or effect the other way; inactive = no such curve, though single readings can be large or run the other way.
Potency is the fitted concentration of half-maximal effect.

The experiment can be described thus: Quantitative High-Throughput drug screen in 47 multiple myeloma cell lines against the NCATS MIPE library collection: EJM_DSMZ cell viability assay (AID 1918926; note: nearly all actives have a fitted effect of over 30% in size). The note with it: EJM myeloma cell viability, CellTiter-Glo ATP, 48 h; series mostly up to 45.8 µM; viability, % of control: at the top concentration. The source says:
PI: Beverly A. Mock Ph.D.
Laboratory of Cancer Biology and Genetics,
Center for Cancer Research, National Cancer Institute,
National Institute of Health, Bethesda, Maryland
Drug resistance and disease progression are common in multiple myeloma (MM) patients, underscoring the need for new therapeutic combinations. […] We hypothesized that effective combinations would reduce MYC expression and enhance p16 activity. […] These preclinical data identify potentially useful drug combinations for evaluation in drug-resistant MM and reveal potential mechanisms of combined drug sensitivity.
Described herein is the primary MIPE qHTS used to cherrypick compounds. Validated compounds were then further tested for potential synergistic activiy.
[1] Peat TJ, Gaikwad SM, Dubois W, Gyabaah-Kessie N, Zhang S, Gorjifard S, Phyo Z, Andres M, Hughitt VK, Simpson RM, Miller MA, Girvin AT, Taylor A, Williams D, D'Antonio N, Zhang Y, Rajagopalan A, Flietner E, Wilson K, Zhang X, Shinn P, Klumpp-Thomas C, McKnight C, Itkin Z, Chen L, Kazandijian D, Zhang J, Michalowski AM, Simmons JK, Keats J, Thomas CJ, Mock BA. Drug combinations identified by high-throughput screening promote cell cycle transition and upregulate Smad pathways in myeloma. Cancer Lett. 2023 Aug 1;568:216284. doi: 10.1016/j.canlet.2023.216284. Epub 2023 Jun 24. PMID: 37356470; PMCID: PMC10408729.
SEQUENCE No. (e.g., 1, 2, 3, etc.); […] (e.g., Cells, Incubation, Reagent, etc.); VALUE and DESCRIPTION.
1; Cells; 5 uL; white, solid bottom 1536-well Greiner assay plate.
2; Compounds; 23 nL; Kalypsis pin tool (Wako USA) equipped with a 1536-well pin head to transfer to the assay plates.
3; Incubation; 48 hours; 37C incubation.
4; Reagent;5uL; CellTiter Glo (Promega).
5; Detector; 425V; Luminescence; Viewlux PerkinElmer.
NOTES (numbers refer to Sequence numbers above)
1. The cell-based screening methods employed in this study were like those previously published. Briefly, the corresponding myeloma cell lines were screened in 1,536-well plates with 500 cells, 5-uL per well for inhibition of cell viability (assessed by measuring ATP levels with CellTiterGlo).
2. NCATS MIPE 4.0 library of approved and investigational drugs were added using the Kalypsis pin tool. Wells treated with DMSO only for 100% viability and media only wells for 0% viability were used as controls.
3. The assay plates were covered and incubated for 48 hours in a 37C, 5% CO2 incubator with controlled humidity.
4. After 48 hours, CellTilter-GloTM luminescent substrate mix (Promega) reagent was added to the assay plate and plates we incubated for 5 min at room temperature.
5. Signal was measured as median relative luminescence units on a ViewLux (PerkinElmer) multiplate reader.
[1] Heske CM, Davis MI, Baumgart JT, Wilson K, Gormally MV, Chen L, Zhang X, Ceribelli M, Duveau DY, Guha R, Ferrer M, Arnaldez FI, Ji J, Tran HL, Zhang Y, Mendoza A, Helman LJ, Thomas CJ. Matrix Screen Identifies Synergistic Combination of PARP Inhibitors and Nicotinamide Phosphoribosyltransferase (NAMPT) Inhibitors in Ewing Sarcoma. Clin Cancer Res. 2017 Dec 1;23(23):7301-7311. doi: 10.1158/1078-0432.CCR-17-1121. Epub 2017 Sep 12. PMID: 28899971; PMCID: PMC6636827.
(In general: In ATP-based viability assays light output follows the ATP content of the culture.)
Consider `CCN(CC)CCNC(=O)c1ccc2nc(-c3ccccc3)c(-c3ccc(CN4CCC(n5c(=O)[nH]c6ccccc65)CC4)cc3)nc2c1`, for which the Potency is 18.7 µM (active).

`Cn1c2cc(S(C)=O)sc2c2cnn(Cc3cccc(N)c3)c(=O)c21` (stereo not given): the “viability, % of control” value was 87.8%.

As for `Nc1cccc(-c2cc3c(Oc4cccc(O)c4)ncnc3[nH]2)c1`, the Potency was 16.6 µM (active).

Consider `CC(C)[C@H](C(=O)Nc1ccc(C(=O)NO)cc1)c1ccccc1`, for which the Potency is 1.87 µM (active).

For the compound `CC(=O)OCC(=O)[C@@]1(O)[C@H](C)C[C@H]2[C@@H]3C=C(C)C4=Cc5c(cnn5-c5ccccc5)C[C@]4(C)[C@@H]3[C@@H](O)C[C@@]21C`, the Potency is 20.9 µM (active).

For `COc1cc2c(NC3CCN(C(C)C)CC3)nc(C3CCCCC3)nc2cc1OCCCN1CCCC1`, the Potency is 10.5 µM (active).

`COc1cccc2c(NCc3ccccc3)nc(-n3c(N)nc4ccccc43)nc12`: the Potency is 6.62 µM (active).

`C1=CCOCc2cc(ccc2OCCN2CCCC2)Nc2nccc(n2)-c2cccc(c2)OCC1`: the Potency was 2.64 µM (active).

As to `CCOc1cc2ncc(C#N)c(Nc3ccc(F)c(Cl)c3)c2cc1NC(=O)C=CCN(C)C`, the Potency was 5.9 µM (active).

For the compound `O=C(Nc1ncc(-c2cc(C(F)F)nn2-c2c(Cl)cccc2Cl)s1)C1CC1`, the Potency was 0.209 µM (active).

Consider `C=CC(=O)Nc1cccc(Oc2nc(Nc3ccc(N4CCN(C)CC4)cc3)ncc2Cl)c1`, for which the Potency is 23.5 µM (active).

For `CCCn1c(=O)c2[nH]c(-c3cnn(Cc4cccc(C(F)(F)F)c4)c3)nc2n(CC)c1=O`, the Potency is 14.8 µM (active).

Regarding `C=C1C(=CC=C2CCC[C@]3(C)[C@@H]([C@H](C)C=C[C@H](C)C(C)C)CC[C@@H]23)C[C@@H](O)C[C@@H]1O`, the Potency is 0.59 µM (active).

Take `Clc1ccc2ncc(-c3cccc(NC4CNC4)n3)n2c1`: the Potency is 18.7 µM (active).

As to `COc1cc2c(Oc3ccc(NC(=O)C4(C(=O)Nc5ccc(F)cc5)CC4)cc3F)ccnc2cc1OCCCN1CCOCC1`, the Potency is 18.7 µM (active).

For `CNC(=O)c1ccccc1Nc1nc(Nc2ccc(N3CCOCC3)cc2OC)ncc1Cl`, the Potency is 13.2 µM (active).

For `Nc1nc(-c2nn(Cc3ccccc3F)c3ncccc23)nc(N)c1N1CCOCC1`, the “viability, % of control” value is 89%.

In the case of `COc1ccc(C(=O)CC2(O)C(=O)Nc3c(Cl)ccc(Cl)c32)cc1` (stereo not given), the Potency is 3.32 µM (active).

Take `C[C@@H](Oc1cc(-n2cnc3ccc(CN4CCN(C)CC4)cc32)sc1C(N)=O)c1ccccc1C(F)(F)F`: the Potency was 23.5 µM (active).

Consider `O=C(NCCCNc1nc(Nc2cccc(NC(=O)N3CCCC3)c2)ncc1I)c1cccs1`, for which the Potency was 14.8 µM (active).

As to `NCC(=O)Nc1ccc(-n2nc(C(F)(F)F)cc2-c2ccc3c(ccc4ccccc43)c2)cc1`, the Potency was 23.5 µM (active).

For the compound `CC(C)(O)c1cc2nc(-c3cnc(N)nc3)nc(N3CCOCC3)c2s1`, the Potency is 0.743 µM (active).

Take `CC[C@@H]1C(=O)N(C)c2cnc(Nc3ccc(C(=O)NC4CCC(N5CCN(CC6CC6)CC5)CC4)cc3OC)nc2N1C(C)C` (stereo not given in full): the Potency is 0.743 µM (active).

Turning to `C=C1C(=CC=C2CCCC3(C)[C@@H]([C@H](C)C=CC=CC(O)(CC)CC)CC[C@@H]23)C[C@@H](O)C[C@@H]1O` (stereo not given in full), the Potency was 18.7 µM (active).

On to `Cc1cnc(Nc2ccc(F)cc2Cl)nc1-c1c[nH]c(C(=O)N[C@H](CO)c2cccc(Cl)c2)c1`, for which the Potency is 23.5 µM (active).

In the case of `COc1ccc(CC2c3cc(OC)c(OC)cc3CC[N+]2(C)CCC(=O)OCCCCCOC(=O)CC[N+]2(C)CCc3cc(OC)c(OC)cc3C2Cc2ccc(OC)c(OC)c2)cc1OC` (stereo not given), the viability, % of control is 94.3% [at 5.15 µM].

With `O=C(c1ccc(Nc2nccc(-c3cc4ccccc4s3)n2)cc1)N1CCC(N2CCCC2)CC1`, the Potency was 18.7 µM (active).

`CC(C)c1cnn2c(NCc3ccccc3)cc(N[C@@H](CO)[C@H](O)CO)nc12`: the Potency was 0.235 µM (active).

In the case of `O=C1CCC[C@@H]2[C@H]3CCC[N+]4([O-])CCC[C@@H](CN12)[C@@H]34` (stereo not given in full), the “viability, % of control” value is 95.9%.

Turning to `c1cc(-c2cnn3cc(-c4ccc(OCCN5CCCCC5)cc4)cnc23)ccn1`, the Potency is 16.6 µM (active).

Take `C[C@H]1C[C@@H]2[C@@H]([C@@H](O)C[C@@]3(C)[C@H]2CC[C@]3(O)C(=O)CO)[C@@]2(C)C=CC(=O)C=C12`: the “viability, % of control” value was 86.4%.

Turning to `COc1ccc(CC2SC(=O)NC2=O)cc1C(=O)NCc1ccc(C(F)(F)F)cc1` (stereo not given), the “viability, % of control” value is 128%.

Turning to `COc1cc2ncn(-c3cc(OCc4ccccc4C(F)(F)F)c(C(N)=O)s3)c2cc1OC`, the Potency is 2.64 µM (active).

Turning to `COc1ccc(F)c(F)c1C(=O)c1cnc(NC2CCN(S(C)(=O)=O)CC2)nc1N`, the Potency is 2.35 µM (active).

With `COc1ccc(OC)c(-c2nnc3ccc(-c4ccc(OC)c(O[C@@H]5CCOC5)c4)nn23)c1`, the Potency is 16.6 µM (active).

On to `COc1cc2ncnc(Nc3ccc(F)c(Cl)c3)c2cc1NC(=O)C=CCN1CCCCC1`, for which the Potency is 20.9 µM (active).

Regarding `Nc1nc(Nc2ccc(S(N)(=O)=O)cc2)nn1C(=O)c1c(F)cccc1F`, the Potency is 6.62 µM (active).

Take `COc1cc(-c2nn(C3CCC(N4CCN(C(C)=O)CC4)CC3)c3ncnc(N)c23)ccc1NC(=O)c1cc2ccccc2n1C` (stereo not given): the Potency is 20.9 µM (active).

`Cc1cc(Nc2cc(N3CCN(C)CC3)nc(C=Cc3ccccc3)n2)n[nH]1`: the Potency is 38.2 µM (active).

`COC(=O)[C@]12CCC(C)(C)C[C@@H]1[C@@H]1C(=O)C=C3[C@@]4(C)C=C(C#N)C(=O)C(C)(C)[C@@H]4CC[C@@]3(C)[C@]1(C)CC2`: the Potency is 0.418 µM (active).
